Measured values from ChEMBL document CHEMBL1201862, “PubChem BioAssay data set” (2004).
Out of some 400,000 compounds screened, about 2,100 (0.53%) were called active. Another 14% or so got no clear call; they are omitted. This is one part of a sample in which actives are shown more often than they occur. How the calls were made is not given here.

These compounds were tested against Ataxin-2 (Homo sapiens) (UniProt Q99700) (assay: qHTS for Inhibitors of ATXN expression.).
Chain of Ataxin-2 (Homo sapiens) (Q99700 whole entry): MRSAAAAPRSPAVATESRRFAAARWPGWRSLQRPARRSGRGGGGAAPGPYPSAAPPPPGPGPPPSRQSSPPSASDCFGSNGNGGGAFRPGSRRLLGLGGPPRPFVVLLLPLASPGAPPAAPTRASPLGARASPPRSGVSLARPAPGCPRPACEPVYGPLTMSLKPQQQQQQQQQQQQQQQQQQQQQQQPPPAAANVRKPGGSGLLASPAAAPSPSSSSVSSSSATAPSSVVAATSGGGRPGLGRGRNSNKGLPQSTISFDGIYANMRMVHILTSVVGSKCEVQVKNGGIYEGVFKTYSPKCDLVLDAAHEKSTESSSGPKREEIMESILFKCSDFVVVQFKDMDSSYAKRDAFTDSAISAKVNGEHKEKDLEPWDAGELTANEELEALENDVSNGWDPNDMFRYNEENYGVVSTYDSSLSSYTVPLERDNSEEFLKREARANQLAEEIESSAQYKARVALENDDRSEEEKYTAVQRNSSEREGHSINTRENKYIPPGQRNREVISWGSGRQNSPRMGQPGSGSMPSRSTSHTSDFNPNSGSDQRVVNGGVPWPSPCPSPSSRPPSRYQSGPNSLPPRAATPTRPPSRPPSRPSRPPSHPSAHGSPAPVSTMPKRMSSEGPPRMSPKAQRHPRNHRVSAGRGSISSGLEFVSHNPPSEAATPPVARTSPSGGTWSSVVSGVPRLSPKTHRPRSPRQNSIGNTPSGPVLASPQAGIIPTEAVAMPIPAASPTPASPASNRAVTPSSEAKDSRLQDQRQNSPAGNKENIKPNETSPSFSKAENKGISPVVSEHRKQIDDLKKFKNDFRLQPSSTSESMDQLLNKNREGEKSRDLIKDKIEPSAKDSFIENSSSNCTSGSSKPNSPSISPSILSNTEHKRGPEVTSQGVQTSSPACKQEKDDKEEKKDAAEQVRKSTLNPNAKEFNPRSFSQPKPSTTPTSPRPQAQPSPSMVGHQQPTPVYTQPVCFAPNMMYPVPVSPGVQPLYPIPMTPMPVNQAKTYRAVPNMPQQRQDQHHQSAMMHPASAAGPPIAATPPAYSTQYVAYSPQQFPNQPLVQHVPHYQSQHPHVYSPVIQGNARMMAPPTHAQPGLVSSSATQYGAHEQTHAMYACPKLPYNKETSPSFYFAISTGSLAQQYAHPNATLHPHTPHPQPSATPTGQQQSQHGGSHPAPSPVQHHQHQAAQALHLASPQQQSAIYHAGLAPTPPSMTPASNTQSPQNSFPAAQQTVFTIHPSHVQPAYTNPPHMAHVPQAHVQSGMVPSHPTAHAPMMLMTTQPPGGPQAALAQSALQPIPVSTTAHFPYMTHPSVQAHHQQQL
Assay type: functional
With CCNS(=O)(=O)c1ccc(CCC(=O)N2CCc3ccccc3C2)cc1 the Potency was “inactive”.
N#Cc1c2ccc(OCC(N)=O)cc2n2ccccc12 was tested, and the Potency was “inactive”.
COc1cc(Br)c(/C=C/c2ccc3cccc(O)c3n2)cc1OC was tested, and the Potency was 25.1 µM (active).
In the case of CCOc1ccc(CCN2C(=O)C(=O)N([C@@H](CC(C)C)CN3CCC[C@H]3CN3C(=O)C(=O)NC[C@@H]3Cc3ccccc3)C[C@@H]2Cc2ccccc2)cc1, the Potency is reported as 25.1 µM (active).
Cn1c(CNc2ccccc2O)nc2ccccc21 was tested, and the Potency was “inactive”.
With COC(=O)c1[nH]c2ccc(Br)cc2c1NC(=O)C(C)N1CCN(C2CCCCC2)CC1 (centres undefined) the Potency was 39.8 µM (active).
In the case of COc1ccccc1/C=C/C1(C(=O)NC2CCCC2)CC(=O)N1c1ccc(F)cc1 (centres undefined), the Potency is reported as 14.1 µM (active).
In the case of Cc1oc(-c2cccc(NC(=O)c3ccccn3)c2)nc1CNC(=O)C#Cc1ccccc1, the Potency is reported as “inactive”.
CCOc1cccc2sc(NN)nc12 was tested, and the Potency was “inactive”.
In the case of O=C(N/N=C/c1c[nH]c2ccccc12)c1cc(-c2ccc(-c3ccccc3)cc2)[nH]n1, the Potency is reported as 39.8 µM (active).
For COc1ccc(/C=N/n2c(C)nc3sc(C)c(C)c3c2=O)cc1, the Potency was “inactive”.
In the case of CCOC(=O)c1cc2c(=O)n3ccccc3nc2n(CC2CCCO2)/c1=N\C(=O)c1ccc(C(C)(C)C)cc1 (centres undefined), the Potency is reported as “inactive”.
In the case of Cn1cnc([N+](=O)[O-])c1S(=O)(=O)Oc1ccccc1, the Potency is reported as 28.2 µM (active).
O=C(COC(=O)c1c2c(nc3ccccc13)/C(=C/c1ccco1)CC2)NC1CCCC1 was tested, and the Potency was “inactive”.
For CCOC(=O)C(C)Sc1cnccn1 (centres undefined), the Potency was “inactive”.
For COc1ccc(-c2c(C)c3ccc(O)c(CN4CCCCC4C)c3oc2=O)cc1OC (centres undefined), the Potency was “inactive”.
For O=C(Nc1ccc(N2CCOCC2)c(Cl)c1)c1cc2ccccc2o1, the Potency was 39.8 µM (active).
For Cc1ccnn1CC(=O)N/N=C/c1c[nH]nc1-c1ccccc1, the Potency was “inactive”.
With O=C(NN/C=C1/C(=O)N(c2ccc(Cl)cn2)C(=O)c2ccccc21)C1CC1 the Potency was “inactive”.
COc1ccc(C2C=C(c3ccccc3)Nc3nc(NS(=O)(=O)c4ccc(Cl)cc4)nn32)cc1 (centres undefined) was tested, and the Potency was “inactive”.
In the case of CCOCCC(=O)Nc1nnc(CCc2ccccc2)s1, the Potency is reported as “inactive”.
For CCOC(=O)C1(Cc2cccc(Cl)c2)CCCN(C(=O)CCSC)C1 (centres undefined), the Potency was “inactive”.
With OC1=C2C(=Nc3ccccc3SC2c2ccc(Cl)c(Cl)c2)c2ccccc21 (centres undefined) the Potency was 31.6 µM (active).
In the case of CCOc1ccc(N2CC(C(=O)Nc3ccc(S(=O)(=O)NCC4CCCO4)cc3)CC2=O)cc1 (centres undefined), the Potency is reported as “inactive”.
With Cc1nn(Cc2ccc(Cl)cc2Cl)c(C)c1NC(=O)CCl the Potency was 25.1 µM (active).
For O=C(Nc1nnc(C(F)(F)F)s1)c1c(F)cccc1F, the Potency was “inactive”.
For O=C(Cc1csc(Nc2nc(S)nc3ccccc23)n1)NCCCN1CCN(c2ccccc2F)CC1, the Potency was “inactive”.
For O=C(NCCN1CCCOC1=O)C(=O)NCCN1CCCOC1=O, the Potency was “inactive”.
With CSc1c(CC(=O)NCCCO)n(Cc2ccccc2)c2ccccc12 the Potency was “inactive”.
For Cc1ccccc1/C=C/c1nc2ccccc2c(=O)n1CCc1ccccc1, the Potency was “inactive”.
For CCOc1cc(Br)c(C(C)NC(=O)c2cccnc2)cc1OCC (centres undefined), the Potency was “inactive”.
Cc1ccc(CC2(C)C(=O)Nc3ccc(OC(F)(F)F)cc32)cc1 (centres undefined) was tested, and the Potency was 39.8 µM (active).
In the case of COc1ccc(C=CC(=O)c2ccc3cc(OC)c(OC)cc3c2)cc1OC, the Potency is reported as “inactive”.
In the case of Cc1ccc(CNC(=O)CN(C)S(=O)(=O)c2ccc(F)cc2)cc1, the Potency is reported as “inactive”.
In the case of O=C(Nc1ccc2nc(-c3ccco3)c(-c3ccco3)nc2c1)N1CCCCCC1, the Potency is reported as “inactive”.
For Cc1ccc(C(=O)OCC(=O)NCCc2ccccc2)cc1C, the Potency was “inactive”.
With O=C(c1ccccc1)c1sc(Nc2ccc3c(c2)OCO3)nc1-c1ccccc1 the Potency was “inactive”.
In the case of COCCNC(=O)c1c(N)n(CCC2=CCCCC2)c2nc3ccccc3nc12, the Potency is reported as “inactive”.
For O=C(O)c1ccccc1-c1ccc(C=c2sc3nc4cc(Br)cnc4n3c2=O)o1, the Potency was “inactive”.
With O=c1cc(-c2ccccc2)c2cc(Cl)c(O)c(CN3CCOCC3)c2o1 the Potency was “inactive”.
With O=C1C(Br)=C(c2ccccc2)C(c2ccccc2)=C1c1ccccc1 the Potency was 39.8 µM (active).
CC(C)CC(COCc1cccc(C(F)(F)F)c1)N1CCN(C(=O)c2cccc(C(F)(F)F)c2)CCC1=O (centres undefined) was tested, and the Potency was 31.6 µM (active).
In the case of CCN(CC)c1ccc2cc(C=O)c(=O)oc2c1, the Potency is reported as “inactive”.
Cc1cc(NC(=O)CSc2nc3c(cc2C#N)CCCC3)no1 was tested, and the Potency was “inactive”.
For CC(=O)Nc1ccc(NC(=O)/C=C/c2ccc3c(c2)OCO3)cc1, the Potency was “inactive”.
For Cc1ccc(C(=O)C(C)[n+]2cccc(C(N)=O)c2)cc1 (centres undefined), the Potency was “inactive”.
With CCC/C=N/Nc1nc2ccccc2s1 the Potency was “inactive”.
CCCc1cc(O)nc(SCC(=O)Nc2ccc(C)c(S(=O)(=O)N3CCCCC3)c2)n1 was tested, and the Potency was “inactive”.
In the case of CCOc1ccc(N2C(=O)/C(=C/Nc3ccnn3Cc3ccncc3)c3ccccc3C2=O)cc1, the Potency is reported as “inactive”.
With Cc1ccc(OCC(=O)Nc2ccc(S(=O)(=O)NC3=NCCCCC3)cc2)cc1 the Potency was “inactive”.
With COc1ccc2nc3c(cc2c1)c(NC(=O)C1CCCO1)nn3CC(C)C (centres undefined) the Potency was “inactive”.
With c1ccc2c(-c3ccc(OCCN4CCCCC4)cc3)c(-c3ccsc3)sc2c1 the Potency was 39.8 µM (active).
With CS(=O)(=O)c1ncc(Cl)c(C(=O)N(Cc2ccc(Cl)cc2)Cc2ccco2)n1 the Potency was 6.31 µM (active).
For CC(=O)Nc1ccc(NC(=O)C(C)OC(=O)c2ccccc2C(=O)c2ccc(Cl)c([N+](=O)[O-])c2)cc1 (centres undefined), the Potency was 39.8 µM (active).
With O=C(c1ccc(F)cc1)C1CCN(Cc2ccccc2)CC1 the Potency was “inactive”.
C=CCn1c(N)c(C(=O)NCC2CCCO2)c2nc3ccccc3nc21 (centres undefined) was tested, and the Potency was “inactive”.
In the case of Cc1c2c(n3c(nc4ccccc43)c1C#N)N(CCCN(C)C)CC2, the Potency is reported as “inactive”.
For Cc1nnc(SC(=O)N2c3ccccc3Sc3ccccc32)s1, the Potency was 25.1 µM (active).
With O=C(O)c1ccc(Nc2nc(-c3ccccc3)c3ccccc3n2)cc1 the Potency was “inactive”.
COc1ccc(C2=NN3C(C2)c2ccccc2OC3c2cccs2)cc1 (centres undefined) was tested, and the Potency was “inactive”.
COC(=O)CN1C(=O)N/C(=C/c2cc(Cl)c(OC)c(OC)c2)C1=O was tested, and the Potency was “inactive”.
For COc1cc(OC)c(OC)cc1C=Cc1ccc2ccccc2n1, the Potency was “inactive”.
In the case of O=S(=O)(O)c1cc(O)c(N=Nc2ccc(O)cc2O)c2ccccc12, the Potency is reported as 22.4 µM (active).
In the case of Cc1cccc(C)c1NC(=O)CN1C(=O)COc2ccccc21, the Potency is reported as “inactive”.
